Source: PubChem BioAssay
eIF4E 4G PPI: blocks eIF4E binding to eIF4G; P63073+Q04637; TR-FRET eIF4E-eIF4GI(517-606) binding, 2 h; inhibition, % at 21.7 µM; hit rate 0.37% among 220,000; AID 782;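 active means inhibition above about 30%, limit read from the data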
EP2 antag: inhibitors of human EP2 prostaglandin E2 receptor; P43116; AID 1422; hit rate 0.52% among 260,000; inhibition, % at 25 µM; C6 glioma cells expressing human EP2, cAMP TR-FRET; cells stimulated with saturating PGE2;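 active means percent inhibition above 40 after rounding to a whole number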;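 further: rat C6 glioma host cells with rolipram phosphodiesterase inhibitor present; the protocol text gives 20 µM as final concentration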
EP2 mod: modulators of human EP2 prostaglandin E2 receptor. P43116. EP2-expressing cells, cAMP HTRF FRET, PGE2 co-stimulation. induction, % at 25 µM. hit rate 0.83% among 260,000. AID 940;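 active means compounds whose cAMP rise, as percent of the full-agonist control response, exceeds 60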;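 further: rat C6 glioma line stably carrying human EP2 under a CMV promoter; the protocol text gives 20 µM as final concentration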
PERK inhibitor: human PERK inhibition, primary cell-based screen; hit rate 0.17% among 220,000; AID 1416; inhibition, % at 5.6 µM; Q9NZJ5; CHO PERK-DD fusion, SEAP luminescence translation reporter;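 active means inhibition above the mean inhibition of all tested compounds plus 3 SD, set separately per screening campaign, cut at about 2.9% in these data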;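 further: PERK kinase domain activated by AP20187 dimerizer at 100 nM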
Hits are given with their value; 0 = inactive; - = not tested or not shown; ! = not confirmed by another sample. Compounds with a hit are over-represented: about 1.8% of the library has one in this group of screens.

SMILES	eIF4E 4G PPI	EP2 antag	EP2 mod	PERK inhibitor
CC1CN(C)CCC1CCc1ccc(NC(=O)Cn2cnc3ccccc3c2=O)cc1 (centres undefined)	-	-	0	-
CC(=O)[C@@]1(O)CCC2C3CCC4=CC(=O)CC[C@]4(C)C3CC[C@@]21C (some centres undefined)	-	0	0	-
CCOC(=O)c1c(-c2ccccc2)csc1NC(=O)COC	-	0	80.0	-
CCCn1c(SCC(=O)Nc2cc(C)ccc2C)nnc1-c1ccncc1	-	0	0	-
O=C(O)c1cccnc1Sc1ccccc1Cl	0	0	0	3.2
CC(=O)C1C(c2ccc(F)cc2)c2c(noc2C)CC1(C)O (centres undefined)	95.6	0	0	0
O=C(O)c1c(C(=O)N2N=C3/C(=C/c4ccccc4)CCCC3C2c2ccccc2)cccc1[N+](=O)[O-] (centres undefined)	0	0	0	0
O=C(CCc1ccccn1)NC1CCCc2c1cnn2-c1ccc(F)cc1F (centres undefined)	0	0	0	0
O=C(O)c1ccccc1-c1ccccc1C(=O)Nc1ccc2c(c1)[nH]c(=O)c1ccccc12	0	46.1!	0	0
CN(C)CCN1C(=O)CC[C@@]2(C)C1=CC[C@H]1[C@H]2CC[C@@]2(C)[C@H]1CC[C@]2(C)O	-	49.9	0	-
C[C@H](NC(=O)c1ccc(Cl)c(Cl)c1)c1ccc(-c2ccccc2)cc1	-	55	0	-
Cc1c(Cl)cc(C(C)(C)C)c(O)c1Cc1c(C)c(Cl)cc(C(C)(C)C)c1O	-	47	0	-
CCOC(=O)C1C2C=CC3(CN(CCc4ccccc4)C(=O)C13)O2 (centres undefined)	0	0	0	0
Cc1ccc(-c2nnc(SCC(=O)n3c4c(c5ccccc53)CCCC4)o2)cc1	0	-	0	3.0
Cc1ccc2[nH]c(CCN(C)C)c(CSCc3c(CCN(C)C)[nH]c4ccc(C)cc34)c2c1	-	127	0	-
O=C(O)c1c2c(c(O)c3c1CN(C1CCCCC1)CO3)OCN(C1CCCCC1)C2	-	61	0	-
O=C(CNC(=O)c1ccccc1)NCc1ccc(Cl)cc1	0	0	0	0
O=c1oc2ccccc2c(O)c1/C=N/c1nc(-c2ccc(O)c(O)c2)cs1	-	41.3	0	-
CCOc1ccccc1NC(=O)CSc1nc(C)cc(=O)[nH]1	-	0	0	-
O=C(CN1C(=O)[C@@H]2CCCN2C(=O)c2ccccc21)N1CCOCC1	-	0	0	-
COc1ccc2ccccc2c1C1C(C#N)=C(N)Oc2cc(C)oc(=O)c21 (centres undefined)	-	0	0	-
O=C1NC(c2ccco2)/C(=C(/O)c2ccccc2)C1=O (centres undefined)	-	0	0	-
CCC(C(=O)Nc1cccc(C(=O)O)c1C)c1ccccc1 (centres undefined)	0	0	0	3.5
c1cncc(CSc2nnc3c4ccccc4nc(C4CCCCC4)n23)c1	-	0	65	-
CCN(CC)C(=O)CSc1nnc(-c2ccncc2)n1CCOC	-	0	0	-
SMILES	eIF4E 4G PPI	EP2 antag	EP2 mod	PERK inhibitor
CC1CN(C(=O)c2ccccc2Nc2ccc(SC(F)F)cc2)CC(C)O1 (centres undefined)	0	0	0	0
O=C(O)c1cccc(S(=O)(=O)Nc2ccccn2)c1	-	63	0	-
CC(NC(=O)c1ccc(F)cc1)c1ccccc1 (centres undefined)	0	0	0	0
c1ccc(Nc2nc(NCc3ccco3)c3ccccc3n2)cc1	0	61.5	0	0
CCc1cc2cc3c(cc2nc1SCC(=O)Nc1ccc(OC)c(OC)c1)OCO3	-	0	74	-
CCOC(=O)Cc1c(C)nc2c(-c3ccccc3)c(C)[nH]n2c1=O	0	0	0	3.0
Cc1ccc(C(=O)N2CCC(C(=O)c3cccnc3)CC2)c(=O)[nH]1	-	-	0	-
CCc1cc2cc(OC)ccc2nc1SCC(=O)Nc1ccc(N(C)C)cc1	-	0	0	-
CCOC(=O)c1cc2c(ccn2C)n1Cc1ccccc1Cl	0	0	63	0
CC(=O)c1sccc1NC(=O)c1ccccc1C(=O)O	0	0	85.5	0
COc1ccc(C(=O)OCCc2ccc(O)cc2)cc1	0	0	0	0
COc1cccc(CC(=O)NC(CC(C)C)c2nc3cccnc3n2C(C)C)c1 (centres undefined)	-	-	0	-
CCn1nnc(NC(=O)COc2ccc([N+](=O)[O-])cc2)n1	0	0	0	3.0
CCOC(=O)c1c(-c2ccc(C)cc2)csc1NC(=O)COC	-	0	81.5	-
CCOC(=O)c1c(-c2ccccc2)csc1NC(=S)NC	0	0	0	0
c1ccc(-n2c3ccccc3c3ccccc32)cc1	0	0	63.5	0
O=C(NC1CCCC1)C(c1ccc(F)cc1)N(Cc1ccco1)C(=O)c1csnn1 (centres undefined)	-	0	0	-
Cc1cccc(C)c1N(CC(=O)N1CCN(Cc2ccc3c(c2)OCO3)CC1)S(C)(=O)=O	-	0	0	-
Cc1cc(/C=C/c2ccc3cc(N(C)C)ccc3[n+]2C)c(C)n1-c1ccccc1	-	0	0	-
